The supplement of paper PMC6555819

Experiments:
Assay in all cases: PBM binding z-score (relative to random genomic background probes); higher = stronger binding; sequences stand for … in GC…GCGATTGACAGCGTAGAATGAAGG
[1] = test system: PPARg:RXRa DBDmut IVT, anti-RXR (DBD mutation: RXRa K156A/R161A, NR concentration 270 nM, RXRa partner concentration 90 nM)
Method in brief: (§1)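 Scanned fluorescence from custom Agilent 4×180K protein-binding microarrays was regression-normalized. Binding z-scores use random background probes as reference. Ligand-free nuclear receptor dimers were incubated on the arrays for 1 h and detected with antibodies against each partner (one per run).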

[2] = test system: PPARg:RXRa IVT, anti-PPARg (NR concentration 270 nM, RXRa partner concentration 90 nM)
Method in brief: as §1

[3] = test system: PPARg DBDmut:RXRa IVT, anti-PPARg (DBD mutation: PPARg1 K132A/R137A, NR concentration 270 nM, RXRa partner concentration 90 nM)
Method in brief: as §1

[4] = test system: PPARg DBDmut IVT, anti-PPARg (DBD mutation: PPARg1 K132A/R137A, NR concentration 270 nM)
Method in brief: as §1

[5] = test system: PPARg homodimer (NR concentration 180 nM)
Method in brief: as §1

[6] = test system: PXR:RXRa (NR concentration 270 nM, RXRa partner concentration 90 nM)
Method in brief: as §1

[7] = test system: PXR homodimer (NR concentration 270 nM)
Method in brief: as §1

[8] = test system: RARa:RXR (NR concentration 270 nM, RXRa partner concentration 90 nM)
Method in brief: as §1

[9] = test system: RARa homodimer (NR concentration 270 nM)
Method in brief: as §1

[10] = test system: RARb:RXRa (NR concentration 270 nM, RXRa partner concentration 90 nM)
Method in brief: as §1

TCTTGTAGATCATAGGTTAAGAAAGCCGAAGCCT
PBM binding z-score [1]: 1.8
PBM binding z-score [2]: 1.96
PBM binding z-score [3]: 0.499
PBM binding z-score [4]: 1.11
PBM binding z-score [5]: 0.856
PBM binding z-score [6]: 0.84
PBM binding z-score [7]: -0.184
PBM binding z-score [8]: 1.37
PBM binding z-score [9]: 0.366
PBM binding z-score [10]: 0.882

CCAGACAGGTGAGGAGGTAACTCAGCCTCGATTA
PBM binding z-score [1]: 0.968
PBM binding z-score [2]: 0.86
PBM binding z-score [3]: -0.637
PBM binding z-score [4]: -0.654
PBM binding z-score [5]: 0.632
PBM binding z-score [6]: 0.016
PBM binding z-score [7]: 0.482
PBM binding z-score [8]: 0.341
PBM binding z-score [9]: 0.613
PBM binding z-score [10]: 0.524

GCTAGCAGGCCATTGGGGTCACTCAATGACGGGC
PBM binding z-score [1]: 0.93
PBM binding z-score [2]: 2.42
PBM binding z-score [3]: -0.918
PBM binding z-score [4]: -0.85
PBM binding z-score [5]: 1.48
PBM binding z-score [6]: 5.48
PBM binding z-score [7]: 8.59
PBM binding z-score [8]: 5.19
PBM binding z-score [9]: -0.69
PBM binding z-score [10]: 3.01

ACTAGCAGGCCAACGGTCACTCAAGATTAGTCCG
PBM binding z-score [1]: 1.21
PBM binding z-score [2]: 1.38
PBM binding z-score [3]: -0.412
PBM binding z-score [4]: -0.352
PBM binding z-score [5]: 0.237
PBM binding z-score [6]: -0.526
PBM binding z-score [7]: -0.588
PBM binding z-score [8]: 0.0763
PBM binding z-score [9]: -0.817
PBM binding z-score [10]: 1.64

GCTTACGGTTCAAAGGTTATAGCATGAATAGAAT
PBM binding z-score [1]: -0.685
PBM binding z-score [2]: 0.999
PBM binding z-score [3]: 0.711
PBM binding z-score [4]: 0.999
PBM binding z-score [5]: 0.99
PBM binding z-score [6]: 4.71
PBM binding z-score [7]: 0.601
PBM binding z-score [8]: 6.22
PBM binding z-score [9]: 0.458
PBM binding z-score [10]: 2.33

CGAACTAGGTCATCCAGGAGAGTGAATACATTGA
PBM binding z-score [1]: 7.67
PBM binding z-score [2]: 8.61
PBM binding z-score [3]: 1.76
PBM binding z-score [4]: 0.981
PBM binding z-score [5]: 2.19
PBM binding z-score [6]: 1.34
PBM binding z-score [7]: 0.448
PBM binding z-score [8]: 2.31
PBM binding z-score [9]: 0.76
PBM binding z-score [10]: 3.78

CCAACTGGGCCAAGGTCATTGATCAGTCAAAGCA
PBM binding z-score [1]: 4.04
PBM binding z-score [2]: 4.58
PBM binding z-score [3]: -0.617
PBM binding z-score [4]: -0.824
PBM binding z-score [5]: 1.58
PBM binding z-score [6]: 3.11
PBM binding z-score [7]: 0.914
PBM binding z-score [8]: 3.22
PBM binding z-score [9]: 0.0494
PBM binding z-score [10]: 3.39

CCCACTGGGGCAAGGTTACCATAACGCACAGCCA
PBM binding z-score [1]: 4.18
PBM binding z-score [2]: 5.58
PBM binding z-score [3]: 2.71
PBM binding z-score [4]: 0.0183
PBM binding z-score [5]: 1.07
PBM binding z-score [6]: 0.144
PBM binding z-score [7]: -0.536
PBM binding z-score [8]: 1.05
PBM binding z-score [9]: 0.0116
PBM binding z-score [10]: 1.75

CCTACTGGGCCACGATAGGTCATTGATTCAGTGA
PBM binding z-score [1]: 5.57
PBM binding z-score [2]: 5.44
PBM binding z-score [3]: 0.89
PBM binding z-score [4]: -0.512
PBM binding z-score [5]: 1.33
PBM binding z-score [6]: 1.49
PBM binding z-score [7]: 0.172
PBM binding z-score [8]: 2.14
PBM binding z-score [9]: 0.152
PBM binding z-score [10]: 2.06

TGTACAGGGTCAAAGGCCAGAGTACGAATGTCGA
PBM binding z-score [1]: 2.29
PBM binding z-score [2]: 5.22
PBM binding z-score [3]: 1.24
PBM binding z-score [4]: 1.55
PBM binding z-score [5]: 1.87
PBM binding z-score [6]: 4.52
PBM binding z-score [7]: -0.0944
PBM binding z-score [8]: 6.38
PBM binding z-score [9]: 0.38
PBM binding z-score [10]: 4.42

ATCTCTAGGTAAAGTTGAGTGAAAGATCGATAGA
PBM binding z-score [1]: 2.32
PBM binding z-score [2]: 2.1
PBM binding z-score [3]: 0.815
PBM binding z-score [4]: 1.27
PBM binding z-score [5]: 0.789
PBM binding z-score [6]: -0.222
PBM binding z-score [7]: 0.345
PBM binding z-score [8]: 0.0645
PBM binding z-score [9]: 0.741
PBM binding z-score [10]: 0.652

GCTCGGAGGACAAGGTCATAGCTTTGTCCGTAGA
PBM binding z-score [1]: 0.27
PBM binding z-score [2]: 1.58
PBM binding z-score [3]: -0.805
PBM binding z-score [4]: -1.25
PBM binding z-score [5]: 1.11
PBM binding z-score [6]: 3.46
PBM binding z-score [7]: 0.287
PBM binding z-score [8]: 3.71
PBM binding z-score [9]: -0.351
PBM binding z-score [10]: 3.79

CGTCAAAGTTTAAGGTAACGTAACAGAAAGCAGC
PBM binding z-score [1]: -0.15
PBM binding z-score [2]: 0.591
PBM binding z-score [3]: 0.678
PBM binding z-score [4]: -0.068
PBM binding z-score [5]: 0.325
PBM binding z-score [6]: 0.369
PBM binding z-score [7]: 0.0704
PBM binding z-score [8]: 0.975
PBM binding z-score [9]: 0.46
PBM binding z-score [10]: 2.12

CAGCCTAGGTTAGGGCCAGTATAGGAGGAACGTT
PBM binding z-score [1]: -0.289
PBM binding z-score [2]: -0.377
PBM binding z-score [3]: -1.05
PBM binding z-score [4]: -1.1
PBM binding z-score [5]: -1.26
PBM binding z-score [6]: -0.636
PBM binding z-score [7]: -0.655
PBM binding z-score [8]: -0.399
PBM binding z-score [9]: -0.834
PBM binding z-score [10]: 0.516

CCTTACGGGTCACTGACCGGTTATAGCATTTGGA
PBM binding z-score [1]: 3.02
PBM binding z-score [2]: 3.86
PBM binding z-score [3]: 1.44
PBM binding z-score [4]: -0.432
PBM binding z-score [5]: 2.45
PBM binding z-score [6]: 2.93
PBM binding z-score [7]: 0.0567
PBM binding z-score [8]: 3.72
PBM binding z-score [9]: 1.71
PBM binding z-score [10]: 3.96

CGAACTAGGTCAAGCACAGTGAATCTCCGCACGC
PBM binding z-score [1]: 8.33
PBM binding z-score [2]: 8.4
PBM binding z-score [3]: 5.79
PBM binding z-score [4]: 3.74
PBM binding z-score [5]: 2.82
PBM binding z-score [6]: 1.18
PBM binding z-score [7]: -0.61
PBM binding z-score [8]: 2.31
PBM binding z-score [9]: 0.512
PBM binding z-score [10]: 3.98

ATCTCTAGGTAAGCAAGTTCAGTGAATGCCGAAC
PBM binding z-score [1]: 1.64
PBM binding z-score [2]: 1.7
PBM binding z-score [3]: 0.134
PBM binding z-score [4]: -0.0297
PBM binding z-score [5]: 0.55
PBM binding z-score [6]: 1.37
PBM binding z-score [7]: 1.12
PBM binding z-score [8]: 0.257
PBM binding z-score [9]: 0.268
PBM binding z-score [10]: 0.858

GTACCAAGGTGAATAAGTCGTTGATGAGTAGGCG
PBM binding z-score [1]: 1.47
PBM binding z-score [2]: 1.77
PBM binding z-score [3]: -0.113
PBM binding z-score [4]: 0.912
PBM binding z-score [5]: 0.706
PBM binding z-score [6]: -0.129
PBM binding z-score [7]: 0.166
PBM binding z-score [8]: 0.233
PBM binding z-score [9]: 0.8
PBM binding z-score [10]: 1.27

CTTCCAAGGTCAGCAGGTCAGTGAAAGCGACGTG
PBM binding z-score [1]: 3.41
PBM binding z-score [2]: 3.82
PBM binding z-score [3]: -0.278
PBM binding z-score [4]: -0.339
PBM binding z-score [5]: 3.61
PBM binding z-score [6]: 3.42
PBM binding z-score [7]: 0.858
PBM binding z-score [8]: 4.68
PBM binding z-score [9]: 1.77
PBM binding z-score [10]: 5.26

ACAGACAGGCGAGTGAAGGTAACTCAGCTGGACG
PBM binding z-score [1]: -0.427
PBM binding z-score [2]: -0.121
PBM binding z-score [3]: 0.466
PBM binding z-score [4]: -0.29
PBM binding z-score [5]: 0.0641
PBM binding z-score [6]: -0.279
PBM binding z-score [7]: -0.674
PBM binding z-score [8]: 0.193
PBM binding z-score [9]: -0.258
PBM binding z-score [10]: 0.0266

ATATGTTGGTTAGCTGGGGTCATTCAGACTAGGC
PBM binding z-score [1]: 0.909
PBM binding z-score [2]: 1.74
PBM binding z-score [3]: 0.767
PBM binding z-score [4]: 1.26
PBM binding z-score [5]: 2.8
PBM binding z-score [6]: 5.64
PBM binding z-score [7]: 3.66
PBM binding z-score [8]: 5.26
PBM binding z-score [9]: 1.53
PBM binding z-score [10]: 2.72

TCGAGTAGGGTAGGGGCATTCAGAATGGCGTCGA
PBM binding z-score [1]: 1.02
PBM binding z-score [2]: 1.33
PBM binding z-score [3]: -0.123
PBM binding z-score [4]: 1.32
PBM binding z-score [5]: 0.484
PBM binding z-score [6]: 0.566
PBM binding z-score [7]: 0.395
PBM binding z-score [8]: 0.405
PBM binding z-score [9]: 0.0821
PBM binding z-score [10]: 0.666

TATAGAGGGTCAAAGGCCAGAGTACGAATGTCGA
PBM binding z-score [1]: 2.58
PBM binding z-score [2]: 4.43
PBM binding z-score [3]: 0.901
PBM binding z-score [4]: 0.741
PBM binding z-score [5]: 2.2
PBM binding z-score [6]: 3.62
PBM binding z-score [7]: 0.282
PBM binding z-score [8]: 5.1
PBM binding z-score [9]: 1.12
PBM binding z-score [10]: 4.11

ATACCAAGGTGATCGTGAGGCCGTTGATACTAAC
PBM binding z-score [1]: 0.533
PBM binding z-score [2]: 1.06
PBM binding z-score [3]: 0.198
PBM binding z-score [4]: 0.471
PBM binding z-score [5]: 0.381
PBM binding z-score [6]: 0.595
PBM binding z-score [7]: 0.275
PBM binding z-score [8]: 1.03
PBM binding z-score [9]: -0.0475
PBM binding z-score [10]: 0.735
